# Screens from PubChem BioAssay.
# An excerpt weighted towards active compounds, which were near 12% of everything screened.
# PLK1 PBD inh: PLK1 (human) polo-box domain binding inhibition | P53350 | Plk1 PBD binding of FITC phosphopeptide, fluorescence polarization | Potency, µM, for the others: max response, negative = inhibition, usual class: inhibitors | 2.8% of 360,000 active | AID 720504; note: series mostly up to about 57 µM; % is set by controls: 0 for no effect and ±100 for the full control effect; nearly all actives have a fitted effect of over 65% in size
# JMJD2A Tudor: JMJD2A Tudor domain (human) inhibition; O75164; AlphaScreen JMJD2A-Tudor / H3K4me3 peptide binding; Potency, µM (doses to about 114 µM), for inactives: top-dose activity change, negative = inhibition, most hits filed as inhibitors; 4.4% of 390,000 active; AID 504339; note: % is set by controls: 0 for no effect and ±100 for the full control effect; nearly all actives have a fitted effect of over 50% in size
# Target sequence (O75164 whole entry, looked up, the tested form may be a part): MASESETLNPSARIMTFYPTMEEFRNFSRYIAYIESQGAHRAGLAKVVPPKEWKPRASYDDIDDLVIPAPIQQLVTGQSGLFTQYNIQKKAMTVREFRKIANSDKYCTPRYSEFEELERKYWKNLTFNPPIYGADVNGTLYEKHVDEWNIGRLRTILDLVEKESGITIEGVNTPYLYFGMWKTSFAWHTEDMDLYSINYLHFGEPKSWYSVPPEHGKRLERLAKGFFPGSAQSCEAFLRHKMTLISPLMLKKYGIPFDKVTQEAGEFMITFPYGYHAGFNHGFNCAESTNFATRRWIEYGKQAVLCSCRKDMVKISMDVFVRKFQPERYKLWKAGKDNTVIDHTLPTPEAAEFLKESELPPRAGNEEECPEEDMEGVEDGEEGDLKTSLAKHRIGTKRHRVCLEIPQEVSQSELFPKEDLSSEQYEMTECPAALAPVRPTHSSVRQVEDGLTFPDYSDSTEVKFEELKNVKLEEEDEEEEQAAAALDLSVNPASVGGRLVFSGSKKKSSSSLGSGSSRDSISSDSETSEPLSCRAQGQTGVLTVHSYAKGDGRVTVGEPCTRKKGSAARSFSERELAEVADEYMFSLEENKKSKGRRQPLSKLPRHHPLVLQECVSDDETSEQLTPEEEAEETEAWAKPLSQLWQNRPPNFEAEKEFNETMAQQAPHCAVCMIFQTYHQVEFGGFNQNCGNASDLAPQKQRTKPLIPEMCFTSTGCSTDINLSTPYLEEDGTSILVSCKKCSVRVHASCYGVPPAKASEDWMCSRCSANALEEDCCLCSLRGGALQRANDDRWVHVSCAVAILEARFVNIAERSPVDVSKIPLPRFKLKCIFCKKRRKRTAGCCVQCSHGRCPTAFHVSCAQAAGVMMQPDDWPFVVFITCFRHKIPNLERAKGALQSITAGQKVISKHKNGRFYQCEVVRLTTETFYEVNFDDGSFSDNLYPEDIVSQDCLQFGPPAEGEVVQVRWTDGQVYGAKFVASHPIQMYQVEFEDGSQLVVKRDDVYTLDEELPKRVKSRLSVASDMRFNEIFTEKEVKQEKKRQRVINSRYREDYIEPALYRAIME
# HP1b chromo inh: blocks HP1-beta chromodomain binding to methylated histone tails; Potency, µM (doses to about 114 µM), for the others: at the top dose activity change, negative = inhibition, actives largely listed as inhibitors; 0.56% of 390,000 active; P83916; AlphaScreen HP1-beta / biotin-H3K9me3 peptide binding; note: nearly all actives have a fitted effect of over 70% in size
#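 Compound inhibition of the preformed complex between 50 nM HP1-beta and 50 nM biotinylated H3K9me3 peptide was read by AlphaScreen. Buffer was PBS pH 7.4 with 0.01% Tween-20. Incubations ran 30 min at room temperature, with 10 ug/mL donor/acceptor beads.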
# BAZ2B block: blocks human BAZ2B. Q9UIF8. AlphaScreen BAZ2B-H3K14Ac peptide displacement. Potency, µM (titrated, usually from 114 µM), for inactives: top-dose activity change, negative = inhibition, actives largely listed as inhibitors. 4.4% of 360,000 active. AID 504333; note: % is set by controls: 0 for no effect and ±100 for the full control effect; nearly all actives have a fitted effect of over 60% in size
#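 Protein-peptide AlphaScreen: BAZ2B 50 nM, b-H3K14Ac 50 nM, 1x PBS pH 7.4 + 0.01% Tween-20. Preincubation 30 min RT; cpd 30 min RT (top 110 uM); beads 20 min RT, light-protected.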
# Sfp inh: inhibitors of Bacillus subtilis Sfp phosphopantetheinyl transferase; Q9F4F7; Biochemical Sfp PPTase activity, qHTS; Potency, µM, without a hit: largest response in the series, negative = inhibition, hits mostly inhibitors; 3.5% of 310,000 active;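 note: the enzyme is Sfp with the accession as filed and its product quenches rhodamine fluorescence; 0% = enzyme reaction without inhibitor and -100% = no enzyme wells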
#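 Fluorescence-quenching assay with 15 nM Sfp, 5 uM rhodamine-CoA and 12.5 uM BHQ-2-labelled ybbR peptide in pH 7.6 Hepes/MgCl2 buffer. Enzyme was pre-incubated with compound for 15 min at room temperature. Rate was taken from the 30-min fluorescence change (525/598 nm).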
# G9a inh: blocks human histone lysine methyltransferase G9a; Q96KQ7; G9a H3K9 monomethylation, AlphaScreen, 2 h; Potency, µM (series often up to 102 µM), inactives show top-dose activity, negative = inhibition, actives largely listed as inhibitors; 8.8% of 350,000 active; AID 504332; note: % is set by controls: 0 for no effect and ±100 for the full control effect; nearly all actives have a fitted effect of over 75% in size
#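 Chemiluminescent proximity detection of H3K9 monomethylation, read after 10 min bead incubation in the dark. Reaction: 20 nM G9a, 500 nM biotin-H3K9 peptide, 20 uM SAM cofactor, 2 h, room temperature, following 15 min enzyme-compound preincubation.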
# Starred values were filed as active, the others as inactive; ? = inconclusive; · = not tested or not shown; [ ] = another dose, or the depositor's remark. Calls come from the whole dose curve; as a rule, active = well fitted curve in the direction sought with a large enough effect; inconclusive = small, poorly fitted or top-dose-only effect, or another doubt; inactive = no such curve, though single readings can be large; an effect the other way counts as inactive or inconclusive. Potency is the fitted concentration of half-maximal effect.
SMILES,PLK1 PBD inh,JMJD2A Tudor,HP1b chromo inh,BAZ2B block,Sfp inh,G9a inh
CC1(C(=O)NS(=O)(=O)c2cccc(Cl)c2)CCN1C(=O)C1(c2ccc(Cl)cc2)CCC1 (stereo unspecified),-16%,·,·,·,·,·
COCCOC(=O)C(C#N)c1nc2ccccc2nc1N1CCCC1 (stereo unspecified),-28%,-24%[57.1 µM],-5%,-32%,14%,?
Cc1ccc(S(=O)(=O)Oc2ccc(/C=C3/C(=N)N4C(=NC3=O)SN=C4S(C)(=O)=O)cc2)cc1,21µM*,?,-7%[57 µM],?,-13%,·
Cc1ccc(NC(=O)c2ccc3c(c2)NC(=O)CS3)nc1,?,-21%,?,-18%,·,10µM*
Cc1ccc(Nc2c(-c3ccc(N(C)C)cc3)nc3ccccn23)cc1,·,7.9µM*,?,-20%,·,?
CC(=O)C1=C(C)N2CCN=C2S1,-21%,-20%,1%,-16%,-12%,16%
CCOc1cc(C(=O)NCCC(=O)N2CCC3(CC2)NCCc2[nH]cnc23)cc(OCC)c1OCC,3%,-12%,18%,-38%,8%,10%[59 µM]
COc1ccc(CN2CCN(CCCCOc3ccc(Cl)cc3)CC2)c(OC)c1OC,-8%,6.3µM*,?,18µM*,89µM*,14µM*
COc1ccccc1NC(=O)C12CCC(C)(C(=O)C1)C2(C)C (stereo unspecified),27µM*,-15%,-12%,-14%,5%,1%
Cc1ccc(-c2ccc(/C=C3/NC(=O)NC3=O)o2)cc1[N+](=O)[O-],-6%,-32%,15%,-30%,?,?
CCn1cc2nc(SCc3cc(C)ccc3C)n(CCc3ccccc3)c(=O)c2n1,·,-19%,22%,-10%,·,-4%[59 µM]
Cc1ccc(NC(=O)CSc2nc(N)c3c4c(sc3n2)CSC(C)(C)C4)cc1,-1%,-9%,16%,-34%,11%,19%[59 µM]
COCCNC(=O)C(c1ccc(OC)cc1)N(CCOC)C(=O)CCC(=O)Nc1nccs1 (stereo unspecified),-8%,-6%,49%,11%,20%,-8%
CC(=O)OCC1(C)CN(c2ccccc2)N(C(C)=O)C1=O (stereo unspecified),-11%,-11%,28%,-15%,-38%,25µM*
O=C(N/N=C/c1cc(Br)cc(Br)c1O)c1cccc(N2CCCC2=O)c1,22%,89µM*,35%,?,9%,4%
CCOc1cc(S(=O)(=O)N2CCOCC2)ccc1F,-6%,-5%,25%,-5%,9%,-7%[59 µM]
COc1ccc(Nc2ccc(S(=O)(=O)N3CCCCC3)cc2[N+](=O)[O-])cc1Cl,-4%,5.6µM*,?,8.9µM*,8%,7.1µM*
CN(C/C=C\c1ccccc1)Cc1cccc2ccccc12,·,·,·,·,-10%,-4%[12.7 µM]
COc1ccc(NC(=O)CN(C)CC(=O)NCC2CCCCC2)cc1,0%,?,17%,0%,·,56µM*
COc1cc(/C=N/NC(=S)NCCN2CCOCC2)cc(OC)c1O,-12%,-26%,22%,-8%,22µM*,?
CCOc1ccc(NC(=O)CSc2nc(C)c(C(=O)Nc3ccccc3)c(-c3ccc(Cl)cc3)c2C#N)cc1,·,-10%,51%,1%,·,46%[59 µM]
COc1cccc(C(=O)NCCS(=O)(=O)NC2CCCC2)c1,-16%,-7%,19%,14%,·,32µM*
OC[C@@H]1CN(Cc2ccc(Cl)cc2)C[C@H](n2cnc3c(N4CCN(c5ccccc5)CC4)ncnc32)O1,-6%,·,·,·,·,·
Cc1ccc(C(=O)C[n+]2ccc(Cc3ccccc3)cc2)cc1,-8%,0%,33%,-14%,11%,45µM*
NCCC[C@@H](CC(=O)N[C@@H]1CCNC[C@H]1C(=O)N[C@H](CC(=O)N[C@@H](CCC(=O)O)CC(=O)O)Cc1ccccc1)NC(=O)C[C@H](CO)NC(=O)[C@@H]1CCCC[C@H]1N,·,·,·,·,-8%,·
SMILES,PLK1 PBD inh,JMJD2A Tudor,HP1b chromo inh,BAZ2B block,Sfp inh,G9a inh
COc1ccc(N2C(=O)CC(NC3CC3)C2=O)cc1 (stereo unspecified),-2%,-2%,44%,6%,-7%,13%[12.7 µM]
COc1ccc(-c2nc3c(c(SCC(=O)Nc4cc(C)cc(C)c4)n2)Cc2c(CO)cnc(C)c2O3)cc1,·,-14%,8%,-34%,·,-14%[59 µM]
Cc1ccc(OCc2cn3cccnc3n2)cc1,2%,-8%,35%,89µM*,12%,-2%[59 µM]
Cc1cccc(C(=S)N2CCOCC2)n1,-9%,-6%,12%,-4%,·,1%[12.7 µM]
COCCCNC(=O)/C=C/c1ccc(Cl)cc1Cl,-2%,-11%,18%,-12%,5%,2%[0.501 µM]
CCCCC(=O)NC(c1cccc([N+](=O)[O-])c1)c1c(OC(C)=O)ccc2ccccc12 (stereo unspecified),-1%,-24%,-1%,?,14%,-51%[59 µM]
COc1ccc(OCCC(=O)Nc2nccs2)cc1,5%,-2%,14%,-20%,1%,2%
CCOC(=O)c1c(NC(=O)CSc2nc(-c3ccccc3)cc(C(F)(F)F)n2)sc(C)c1C,·,-15%,11%,6%,·,6.3µM*
Clc1ccc(OCc2nn3c(-c4ccco4)nnc3s2)cc1,24µM*,-20%[11.4 µM],-20%,?,?,?
O=C(NCS(=O)(=O)c1ccccc1)c1ccccc1,-16%,-2%,69%,7%,8%,50µM*
O=C(Nc1ccncc1)c1ccc(Cl)c(S(=O)(=O)N2CCc3ccccc32)c1,-5%,?,-17%,50µM*,·,?
COC(=O)c1sc2cccc(F)c2c1S(=O)(=O)Nc1ccc(N(C)C)cc1,·,?,-12%,?,·,11µM*
CCC(=O)N(C(=O)CC)N1CCN(c2ccncc2S(=O)(=O)N2CCCCC2)CC1,-8%,-10%,28%,-12%,8%,21%
CC(C)(C)OC(=O)N1CCCC(C(=O)Nc2cccc(C(=O)N3CCOCC3)c2)C1 (stereo unspecified),-14%,-17%,32%,·,·,·
N#C/C(=C/c1ccc(F)cc1)C(N)=S,30µM*,-8%,-4%,-15%,35µM*,5.6µM*
c1cc(N2CCCCC2)nc(N2CCCCC2)n1,-6%,-12%,-3%,·,·,·
CN(C(=O)c1ccc(S(=O)(=O)c2cccc(Cl)c2)c([N+](=O)[O-])c1)C1CCCCC1,-3%,?,-8%,-36%,7%,32µM*
COc1cccc(NC(=O)CSc2cc(C)[nH]c(=O)n2)c1,·,-17%,4%,-2%,·,6%[59 µM]
O=c1c(-c2ccc(F)cc2)nc2cnc(Oc3cccc(Cl)c3)nc2n1C[C@H]1CCCO1,·,·,·,·,2%,0%[0.501 µM]
O=[N+]([O-])c1cccc2ccc(/C=C/c3ccc(F)cc3)nc12,-8%,?,-16%,?,2%,13µM*
O=C(Nc1ccc2c(c1)CCC2)c1cc(S(=O)(=O)Nc2ccc(F)cc2)c(Cl)cc1Cl,-11%,?,-4%,-7%,14%,10µM*
